Results from the supplement of paper PMC11732987, “Enantioselective OTUD7B fragment discovery through chemoproteomics screening and high-throughput optimisation” (Communications Chemistry, 2025).

Tests used:
Assay in all cases: log2 ratio of Biotin-Ahx-Ub-VS probe labelling (fragment/DMSO); higher = less target engagement (more negative = stronger competition), active = hit call of the paper (q ≤ 0.05, log2 ratio ≤ -1)
Settings in all cases: compound concentration: 200 uM; treatment time: 3 h
ALG13 = target: T1, ALG13 (UniProt Q9NP73)
T1 sequence (whole entry): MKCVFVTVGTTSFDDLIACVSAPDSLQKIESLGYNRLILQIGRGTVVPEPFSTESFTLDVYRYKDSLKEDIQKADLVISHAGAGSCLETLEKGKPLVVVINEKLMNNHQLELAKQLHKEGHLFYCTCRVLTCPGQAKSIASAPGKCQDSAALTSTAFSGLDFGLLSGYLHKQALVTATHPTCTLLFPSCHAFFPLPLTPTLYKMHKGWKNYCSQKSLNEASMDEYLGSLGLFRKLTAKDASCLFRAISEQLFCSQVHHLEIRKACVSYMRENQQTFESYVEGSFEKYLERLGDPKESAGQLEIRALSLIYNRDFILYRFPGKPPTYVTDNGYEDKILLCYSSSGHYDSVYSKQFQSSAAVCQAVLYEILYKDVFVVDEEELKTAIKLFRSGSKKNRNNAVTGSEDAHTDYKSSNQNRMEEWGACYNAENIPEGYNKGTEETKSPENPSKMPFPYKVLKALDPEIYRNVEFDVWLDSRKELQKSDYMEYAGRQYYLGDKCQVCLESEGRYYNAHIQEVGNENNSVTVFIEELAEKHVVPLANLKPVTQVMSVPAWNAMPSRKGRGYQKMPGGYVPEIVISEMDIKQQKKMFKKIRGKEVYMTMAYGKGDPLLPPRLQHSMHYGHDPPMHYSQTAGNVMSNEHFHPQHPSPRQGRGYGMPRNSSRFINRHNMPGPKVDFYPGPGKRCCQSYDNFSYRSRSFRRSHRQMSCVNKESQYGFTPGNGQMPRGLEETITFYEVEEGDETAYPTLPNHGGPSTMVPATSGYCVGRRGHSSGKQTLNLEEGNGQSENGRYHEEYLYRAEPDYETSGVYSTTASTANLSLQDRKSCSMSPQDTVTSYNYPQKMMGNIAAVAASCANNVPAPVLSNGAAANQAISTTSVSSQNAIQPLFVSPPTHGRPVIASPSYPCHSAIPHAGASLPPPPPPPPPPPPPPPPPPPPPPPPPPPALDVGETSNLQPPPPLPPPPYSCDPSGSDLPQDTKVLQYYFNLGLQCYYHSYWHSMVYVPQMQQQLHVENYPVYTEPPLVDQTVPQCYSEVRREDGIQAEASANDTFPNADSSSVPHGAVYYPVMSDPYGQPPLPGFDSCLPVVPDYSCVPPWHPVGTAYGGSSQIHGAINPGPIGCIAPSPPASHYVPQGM
Procedure, shortened: (§1)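 Lysate from HEK293T cells, 495 µg per sample in Tris/CHAPS/IGEPAL buffer with protease inhibitors, was treated for 3 h in triplicate with fragment at 200 µM or vehicle. Biotin-Ahx-Ub-VS was next added at 0.5 µM final for 1 h. The labelled DUBs were enriched with NeutrAvidin, digested with LysC and trypsin, and run by diaPASEF LC-MS/MS, with values given as average log2 fragment/vehicle ratios by unpaired t-test on global-median-normalised Spectronaut quantities of proteins with ≥2 unique peptides.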

ATXN3 = ATXN3 (UniProt P54252)
Procedure, shortened: as §1

BAP1 = target: T2, BAP1 (UniProt Q92560)
T2 sequence (whole entry): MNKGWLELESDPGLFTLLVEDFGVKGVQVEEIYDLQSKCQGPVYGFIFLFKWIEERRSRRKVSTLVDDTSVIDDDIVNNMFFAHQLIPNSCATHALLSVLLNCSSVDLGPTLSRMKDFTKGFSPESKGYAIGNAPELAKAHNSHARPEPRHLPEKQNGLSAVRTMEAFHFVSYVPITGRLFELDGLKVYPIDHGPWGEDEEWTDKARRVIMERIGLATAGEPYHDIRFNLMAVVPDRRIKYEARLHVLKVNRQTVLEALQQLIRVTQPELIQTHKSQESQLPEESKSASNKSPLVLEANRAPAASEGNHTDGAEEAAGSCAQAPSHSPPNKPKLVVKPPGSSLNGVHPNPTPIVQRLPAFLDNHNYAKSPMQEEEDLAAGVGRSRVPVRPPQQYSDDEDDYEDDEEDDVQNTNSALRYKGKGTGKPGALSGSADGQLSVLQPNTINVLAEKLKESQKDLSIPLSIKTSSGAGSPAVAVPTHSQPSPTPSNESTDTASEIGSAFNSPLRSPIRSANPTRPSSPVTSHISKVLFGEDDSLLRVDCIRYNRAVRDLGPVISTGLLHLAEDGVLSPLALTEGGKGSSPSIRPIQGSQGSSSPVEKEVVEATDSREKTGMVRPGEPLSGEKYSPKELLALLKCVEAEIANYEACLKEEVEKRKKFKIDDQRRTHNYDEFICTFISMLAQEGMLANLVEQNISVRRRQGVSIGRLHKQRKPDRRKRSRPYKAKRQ
Procedure, shortened: as §1

EIF3F = EIF3F (UniProt O00303)
Procedure, shortened: as §1

EIF3H = EIF3H (UniProt O15372)
Procedure, shortened: as §1

FAM105A = target: T3, FAM105A (UniProt Q9NUU6)
T3 sequence (whole entry): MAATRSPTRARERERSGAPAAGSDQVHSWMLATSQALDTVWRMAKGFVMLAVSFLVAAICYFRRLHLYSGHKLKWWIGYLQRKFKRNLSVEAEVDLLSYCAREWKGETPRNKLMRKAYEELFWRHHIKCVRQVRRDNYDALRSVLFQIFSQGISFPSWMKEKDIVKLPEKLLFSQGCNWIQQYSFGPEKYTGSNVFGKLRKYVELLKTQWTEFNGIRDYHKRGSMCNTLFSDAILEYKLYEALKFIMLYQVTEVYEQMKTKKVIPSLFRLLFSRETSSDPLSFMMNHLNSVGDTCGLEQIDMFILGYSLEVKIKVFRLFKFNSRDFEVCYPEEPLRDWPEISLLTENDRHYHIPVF
Procedure, shortened: as §1

OTUB1 = OTUB1 (UniProt Q96FW1)
Procedure, shortened: as §1

OTUD4 = target: T4, OTUD4 (UniProt Q01804)
T4 sequence (whole entry): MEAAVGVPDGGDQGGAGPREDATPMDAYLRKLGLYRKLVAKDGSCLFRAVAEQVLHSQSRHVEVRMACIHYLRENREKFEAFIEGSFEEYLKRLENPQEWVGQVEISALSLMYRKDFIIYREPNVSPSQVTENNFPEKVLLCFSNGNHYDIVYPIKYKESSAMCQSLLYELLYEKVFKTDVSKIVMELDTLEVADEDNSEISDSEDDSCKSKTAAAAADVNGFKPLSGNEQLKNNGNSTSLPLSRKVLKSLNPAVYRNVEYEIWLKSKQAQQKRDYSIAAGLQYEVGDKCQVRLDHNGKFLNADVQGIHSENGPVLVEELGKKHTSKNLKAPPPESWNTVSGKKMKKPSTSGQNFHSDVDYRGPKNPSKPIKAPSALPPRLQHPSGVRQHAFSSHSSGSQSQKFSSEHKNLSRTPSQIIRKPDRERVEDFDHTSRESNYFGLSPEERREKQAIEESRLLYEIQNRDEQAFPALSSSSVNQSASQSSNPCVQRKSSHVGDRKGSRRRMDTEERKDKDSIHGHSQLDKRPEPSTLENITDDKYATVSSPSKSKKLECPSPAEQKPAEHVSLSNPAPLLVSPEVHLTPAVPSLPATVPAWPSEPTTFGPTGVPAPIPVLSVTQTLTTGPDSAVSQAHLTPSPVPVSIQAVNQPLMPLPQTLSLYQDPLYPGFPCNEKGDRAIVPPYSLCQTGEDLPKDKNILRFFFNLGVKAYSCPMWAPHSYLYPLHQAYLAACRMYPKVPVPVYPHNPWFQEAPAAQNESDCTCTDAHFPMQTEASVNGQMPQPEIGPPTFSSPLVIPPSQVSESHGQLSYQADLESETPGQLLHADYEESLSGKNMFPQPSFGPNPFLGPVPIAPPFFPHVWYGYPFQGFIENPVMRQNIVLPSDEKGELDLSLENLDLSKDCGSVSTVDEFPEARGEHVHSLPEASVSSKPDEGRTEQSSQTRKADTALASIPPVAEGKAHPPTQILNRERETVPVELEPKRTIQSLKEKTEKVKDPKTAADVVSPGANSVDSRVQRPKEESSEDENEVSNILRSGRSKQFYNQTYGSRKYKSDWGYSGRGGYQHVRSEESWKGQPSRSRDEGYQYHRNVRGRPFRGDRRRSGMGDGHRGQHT
Procedure, shortened: as §1

OTUD5 = target: T5, OTUD5 (UniProt Q96G74)
T5 sequence (whole entry): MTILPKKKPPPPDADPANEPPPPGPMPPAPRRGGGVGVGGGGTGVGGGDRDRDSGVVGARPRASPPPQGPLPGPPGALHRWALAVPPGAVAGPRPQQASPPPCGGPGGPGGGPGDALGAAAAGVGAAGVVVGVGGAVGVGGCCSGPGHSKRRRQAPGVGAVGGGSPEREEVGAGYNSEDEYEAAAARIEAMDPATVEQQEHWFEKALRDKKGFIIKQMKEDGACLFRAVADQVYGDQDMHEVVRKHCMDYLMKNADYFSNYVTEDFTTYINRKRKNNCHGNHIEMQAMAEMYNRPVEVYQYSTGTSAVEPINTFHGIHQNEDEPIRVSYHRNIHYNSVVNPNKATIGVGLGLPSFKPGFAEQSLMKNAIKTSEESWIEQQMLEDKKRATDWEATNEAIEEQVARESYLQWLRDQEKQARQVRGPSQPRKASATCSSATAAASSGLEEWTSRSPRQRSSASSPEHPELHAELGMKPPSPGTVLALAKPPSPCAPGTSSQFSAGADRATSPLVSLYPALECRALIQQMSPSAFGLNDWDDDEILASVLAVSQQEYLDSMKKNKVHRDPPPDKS
Procedure, shortened: as §1

Measured: log2 ratio of Biotin-Ahx-Ub-VS probe labelling

OTUB1, sequence (Q96FW1 whole entry): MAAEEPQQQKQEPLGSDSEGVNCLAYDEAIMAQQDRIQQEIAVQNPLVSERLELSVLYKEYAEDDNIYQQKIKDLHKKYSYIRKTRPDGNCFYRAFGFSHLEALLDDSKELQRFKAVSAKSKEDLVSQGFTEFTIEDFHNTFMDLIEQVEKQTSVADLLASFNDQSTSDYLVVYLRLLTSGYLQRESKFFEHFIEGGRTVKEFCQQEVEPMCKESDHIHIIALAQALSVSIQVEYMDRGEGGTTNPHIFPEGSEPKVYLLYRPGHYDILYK
EIF3H, sequence (O15372 whole entry): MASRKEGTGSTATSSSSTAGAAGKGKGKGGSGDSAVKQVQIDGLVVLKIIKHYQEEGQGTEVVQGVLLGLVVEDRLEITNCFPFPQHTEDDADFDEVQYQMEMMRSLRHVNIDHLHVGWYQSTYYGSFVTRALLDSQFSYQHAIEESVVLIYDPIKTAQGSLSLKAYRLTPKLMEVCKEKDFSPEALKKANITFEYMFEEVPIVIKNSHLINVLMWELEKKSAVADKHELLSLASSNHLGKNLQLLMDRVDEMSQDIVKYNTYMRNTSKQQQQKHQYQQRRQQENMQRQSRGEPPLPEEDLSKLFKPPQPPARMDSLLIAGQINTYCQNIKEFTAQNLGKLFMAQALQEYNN
EIF3F, sequence (O00303 whole entry): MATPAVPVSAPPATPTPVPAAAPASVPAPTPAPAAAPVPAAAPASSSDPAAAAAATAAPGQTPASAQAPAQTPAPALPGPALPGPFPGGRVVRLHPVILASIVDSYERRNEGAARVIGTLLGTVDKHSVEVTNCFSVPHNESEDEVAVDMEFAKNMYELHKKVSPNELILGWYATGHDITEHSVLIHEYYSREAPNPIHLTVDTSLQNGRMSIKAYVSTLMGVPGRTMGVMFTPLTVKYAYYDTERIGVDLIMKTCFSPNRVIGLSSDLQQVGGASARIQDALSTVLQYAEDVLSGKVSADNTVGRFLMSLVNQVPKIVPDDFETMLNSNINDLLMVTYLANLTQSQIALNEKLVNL
ATXN3, sequence (P54252 whole entry): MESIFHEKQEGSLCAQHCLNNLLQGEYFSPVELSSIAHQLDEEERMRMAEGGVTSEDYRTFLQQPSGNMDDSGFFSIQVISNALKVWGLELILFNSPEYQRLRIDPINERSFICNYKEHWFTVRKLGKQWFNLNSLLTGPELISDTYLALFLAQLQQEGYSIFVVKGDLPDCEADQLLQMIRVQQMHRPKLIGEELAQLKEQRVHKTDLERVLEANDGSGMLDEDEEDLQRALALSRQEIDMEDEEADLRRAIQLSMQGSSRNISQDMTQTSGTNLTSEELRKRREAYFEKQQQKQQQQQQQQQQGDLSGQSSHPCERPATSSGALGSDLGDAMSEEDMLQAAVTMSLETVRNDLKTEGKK

Cc1cc(Cl)ccc1NC(=O)CCl
active: BAP1 -3.02
inactive: ALG13 -0.00605 | ATXN3 -0.0857 | EIF3F 0.0767 | EIF3H 0.0385 | FAM105A 0.174 | OTUB1 -0.116 | OTUD4 -0.0791 | OTUD5 -0.0787
